# Where a name gives a salt, the structure may show the parent alone.
# Tested on: SARS-CoV-2 low-rank motif (SARS-low)
# Assay: normalised indicator fluorescence (fraction of RNA + indicator signal without compound); higher = less displacement of indicator (weaker competition)
# Settings: compound concentration: 5 uM, 30 min
# Procedure, shortened: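 Displacement screen in 96-well plates: TO-PRO-1 or TO-PRO-3 indicator with RNA in 20 mM phosphate pH 7.0, 20 mM NaCl, 80 mM KCl. Each compound was added as 0.25 μL of 1 mM DMSO stock (about 5 uM final), and fluorescence was read after 30 min on an Infinite 200 PRO (excitation 485 or 620 nm). Values are indicator fluorescence after subtracting the buffer-plus-indicator blank, divided by the no-compound RNA-plus-indicator signal. Each is the mean of two independent experiments.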
# [1] = indicator: TO-PRO-1 0.1 uM, RNA concentration: 0.1 uM
# [2] = indicator: TO-PRO-3 0.5 uM, RNA concentration: 0.5 uM
smiles,measurement,setting,value
Cn1cc(-c2ccc3c(c2)CCN3C(=O)Cc2cccc(C(F)(F)F)c2)c2c(N)ncnc21,normalised indicator fluorescence,[1],1.35
same,normalised indicator fluorescence,[2],1.24
CC(C)=CCC[C@](C)(O[C@@H]1O[C@H](CO)[C@@H](O)[C@H](O)[C@H]1O)[C@H]1CC[C@]2(C)[C@@H]1[C@H](O)C[C@@H]1[C@@]3(C)CC[C@H](O)C(C)(C)[C@@H]3[C@@H](O[C@@H]3O[C@H](CO)[C@@H](O)[C@H](O)[C@H]3O[C@@H]3OC[C@@H](O)[C@H](O)[C@H]3O)C[C@]12C [Notoginsenoside R1],normalised indicator fluorescence,[1],1.23
same,normalised indicator fluorescence,[2],1.26
O=c1cc(-c2ccc(O)cc2)oc2cc(O)cc(O)c12 [Apigenin],normalised indicator fluorescence,[1],1.22
same,normalised indicator fluorescence,[2],1.27
COc1ccc(O)cc1 [4-Methoxyphenol],normalised indicator fluorescence,[1],1.12
same,normalised indicator fluorescence,[2],1.27
O=c1ccc2ccc(O)cc2o1 [7-Hydroxycoumarin],normalised indicator fluorescence,[1],1.25
same,normalised indicator fluorescence,[2],1.16
Cc1oncc1C(=O)Nc1ccc(C(F)(F)F)cc1 [Leflunomide],normalised indicator fluorescence,[1],1.07
same,normalised indicator fluorescence,[2],1.12
CN(C)C[C@@H]1CCn2cc(c3ccccc32)C2=C(C(=O)NC2=O)c2cn(c3ccccc23)CCO1 [Ruboxistaurin hydrochloride],normalised indicator fluorescence,[1],1.14
same,normalised indicator fluorescence,[2],0.961
O=c1ccc2ccc(O)c(O)c2o1 [Daphnetin],normalised indicator fluorescence,[1],1.04
same,normalised indicator fluorescence,[2],0.935
O=c1ncn2nc(Sc3ccc(F)cc3F)ccc2c1-c1c(Cl)cccc1Cl [Neflamapimod],normalised indicator fluorescence,[1],1.2
same,normalised indicator fluorescence,[2],1.17
N=C(NCCCCCCNC(=N)NC(=N)Nc1ccc(Cl)cc1)NC(=N)Nc1ccc(Cl)cc1 [Chlorhexidine hydrochloride],normalised indicator fluorescence,[1],1.01
same,normalised indicator fluorescence,[2],1.01

# Source: the supplement of paper PMC11865577
